# Assay results: the supplement of paper PMC4466140
# B1: unnamed (peptide)
# chain: SHRLWLYAAPKRPKT
# Columns and labels:
# Test in all cases: SPOT peptide array binding signal intensity (averaged, normalized) (arbitrary units (background-subtracted, floor 0; scale differs between SH3 domains)); higher = stronger binding of the SH3 domain to the peptide
# [1] = target: AgAbp1
# Procedure, shortened: (§1)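 GST-fused SH3 domains, from four yeast species, were produced in E. coli BL21(DE3) and captured on glutathione Sepharose. Membranes of cellulose carrying synthetic 15-mer peptides, in which cysteines had been replaced by serines, were exposed to each domain at 10 μg/ml overnight at 4°C in TBS-based blocking buffer. After anti-GST antibody, an HRP anti-mouse secondary and luminol, spots were imaged and quantified using Genespotter. Binding signal is normalized and background-subtracted spot intensity, averaged over replicates, in arbitrary units that differ between domains.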
# [2] = target: AgBbc1
# Procedure, shortened: as §1
# [3] = target: AgBem1-D1
# Procedure, shortened: as §1
# [4] = target: AgBzz1-D1
# Procedure, shortened: as §1
# [5] = target: AgBzz1-D2
# Procedure, shortened: as §1
# [6] = target: AgCyk3
# Procedure, shortened: as §1
# [7] = target: AgFus1
# Procedure, shortened: as §1
# [8] = target: AgHof1
# Procedure, shortened: as §1
# [9] = target: AgHse1
# Procedure, shortened: as §1
# [10] = target: AgLsb1
# Procedure, shortened: as §1
# [11] = target: AgLsb4
# Procedure, shortened: as §1
# [12] = target: AgMyo5
# Procedure, shortened: as §1
# [13] = target: AgNbp2
# Procedure, shortened: as §1
# [14] = target: AgRvs167
# Procedure, shortened: as §1
# [15] = target: AgSho1
# Procedure, shortened: as §1
# [16] = target: AgSla1-D1-D2
# Procedure, shortened: as §1
# [17] = target: AgSla1-D3
# Procedure, shortened: as §1
# [18] = target: CaAbp1-D1
# Procedure, shortened: as §1
# [19] = target: CaAbp1-D2
# Procedure, shortened: as §1
# [20] = target: CaBbc1
# Procedure, shortened: as §1
# [21] = target: CaBem1-D1
# Procedure, shortened: as §1
# [22] = target: CaBzz1-D1
# Procedure, shortened: as §1
# [23] = target: CaBzz1-D2
# Procedure, shortened: as §1
# [24] = target: CaCyk3
# Procedure, shortened: as §1
# [25] = target: CaFus1
# Procedure, shortened: as §1
# [26] = target: CaHof1
# Procedure, shortened: as §1
# [27] = target: CaHse1
# Procedure, shortened: as §1
# [28] = target: CaLsb1
# Procedure, shortened: as §1
# [29] = target: CaLsb4
# Procedure, shortened: as §1
# [30] = target: CaMyo5
# Procedure, shortened: as §1
# [31] = target: CaNbp2
# Procedure, shortened: as §1
# [32] = target: CaRvs167
# Procedure, shortened: as §1
# [33] = target: CaRvs167-3
# Procedure, shortened: as §1
# [34] = target: CaSho1
# Procedure, shortened: as §1
# [35] = target: CaSla1-D1-D2
# Procedure, shortened: as §1
# [36] = target: CaSla1-D3
# Procedure, shortened: as §1
# [37] = target: ScAbp1
# Procedure, shortened: as §1
# [38] = target: ScBbc1
# Procedure, shortened: as §1
# [39] = target: ScBem1-D1
# Procedure, shortened: as §1
# [40] = target: ScBzz1-D1
# Procedure, shortened: as §1
# [41] = target: ScBzz1-D2
# Procedure, shortened: as §1
# [42] = target: ScCyk3
# Procedure, shortened: as §1
# [43] = target: ScFus1
# Procedure, shortened: as §1
# [44] = target: ScHof1
# Procedure, shortened: as §1
# [45] = target: ScHse1
# Procedure, shortened: as §1
# [46] = target: ScLsb1
# Procedure, shortened: as §1
# [47] = target: ScLsb2
# Procedure, shortened: as §1
# [48] = target: ScLsb3
# Procedure, shortened: as §1
# [49] = target: ScLsb4
# Procedure, shortened: as §1
# [50] = target: ScMyo3
# Procedure, shortened: as §1
# [51] = target: ScMyo5
# Procedure, shortened: as §1
# [52] = target: ScNbp2
# Procedure, shortened: as §1
# [53] = target: ScPex13
# Procedure, shortened: as §1
# [54] = target: ScRvs167
# Procedure, shortened: as §1
# [55] = target: ScSho1
# Procedure, shortened: as §1
# [56] = target: ScSla1-D1-D2
# Procedure, shortened: as §1
# [57] = target: ScSla1-D3
# Procedure, shortened: as §1
# [58] = target: SpAbp1-D1
# Procedure, shortened: as §1
# [59] = target: SpBbc1
# Procedure, shortened: as §1
# [60] = target: SpBzz1-D1
# Procedure, shortened: as §1
# [61] = target: SpBzz1-D2
# Procedure, shortened: as §1
# [62] = target: SpCyk3
# Procedure, shortened: as §1
# [63] = target: SpHof1
# Procedure, shortened: as §1
# [64] = target: SpHof1-2
# Procedure, shortened: as §1
# [65] = target: SpHof1-3
# Procedure, shortened: as §1
# [66] = target: SpHse1
# Procedure, shortened: as §1
# [67] = target: SpLsb1
# Procedure, shortened: as §1
# [68] = target: SpLsb4
# Procedure, shortened: as §1
# [69] = target: SpMyo1
# Procedure, shortened: as §1
# [70] = target: SpNbp2
# Procedure, shortened: as §1
# [71] = target: SpPex13
# Procedure, shortened: as §1
# [72] = target: SpRvs167
# Procedure, shortened: as §1
# [73] = target: SpSla1-D1-D2
# Procedure, shortened: as §1
# [74] = target: SpSla1-D3
# Procedure, shortened: as §1
binder,measurement,setting,value
B1,SPOT peptide array binding signal intensity,[1],15.5
same,SPOT peptide array binding signal intensity,[2],42
same,SPOT peptide array binding signal intensity,[3],110
same,SPOT peptide array binding signal intensity,[4],46
same,SPOT peptide array binding signal intensity,[5],42
same,SPOT peptide array binding signal intensity,[6],0.5
same,SPOT peptide array binding signal intensity,[7],296
same,SPOT peptide array binding signal intensity,[8],26
same,SPOT peptide array binding signal intensity,[9],5
same,SPOT peptide array binding signal intensity,[10],0.5
same,SPOT peptide array binding signal intensity,[11],28.5
same,SPOT peptide array binding signal intensity,[12],5.5
same,SPOT peptide array binding signal intensity,[13],29.5
same,SPOT peptide array binding signal intensity,[14],2
same,SPOT peptide array binding signal intensity,[15],23.5
same,SPOT peptide array binding signal intensity,[16],44
same,SPOT peptide array binding signal intensity,[17],11
same,SPOT peptide array binding signal intensity,[18],63
same,SPOT peptide array binding signal intensity,[19],37.5
same,SPOT peptide array binding signal intensity,[20],100
same,SPOT peptide array binding signal intensity,[21],52
same,SPOT peptide array binding signal intensity,[22],73
same,SPOT peptide array binding signal intensity,[23],38.5
same,SPOT peptide array binding signal intensity,[24],7
same,SPOT peptide array binding signal intensity,[25],266
same,SPOT peptide array binding signal intensity,[26],0.5
same,SPOT peptide array binding signal intensity,[27],26.2
same,SPOT peptide array binding signal intensity,[28],1.5
same,SPOT peptide array binding signal intensity,[29],48
same,SPOT peptide array binding signal intensity,[30],18
same,SPOT peptide array binding signal intensity,[31],133
same,SPOT peptide array binding signal intensity,[32],14
same,SPOT peptide array binding signal intensity,[33],24.5
same,SPOT peptide array binding signal intensity,[34],149
same,SPOT peptide array binding signal intensity,[35],10.5
same,SPOT peptide array binding signal intensity,[36],17.8
same,SPOT peptide array binding signal intensity,[37],41
same,SPOT peptide array binding signal intensity,[38],7.75
same,SPOT peptide array binding signal intensity,[39],19
same,SPOT peptide array binding signal intensity,[40],42
same,SPOT peptide array binding signal intensity,[41],71
same,SPOT peptide array binding signal intensity,[42],20
same,SPOT peptide array binding signal intensity,[43],260
same,SPOT peptide array binding signal intensity,[44],3.25
same,SPOT peptide array binding signal intensity,[45],404
same,SPOT peptide array binding signal intensity,[46],0.5
same,SPOT peptide array binding signal intensity,[47],3
same,SPOT peptide array binding signal intensity,[48],64
same,SPOT peptide array binding signal intensity,[49],≤ 0
same,SPOT peptide array binding signal intensity,[50],10
same,SPOT peptide array binding signal intensity,[51],18.5
same,SPOT peptide array binding signal intensity,[52],30
same,SPOT peptide array binding signal intensity,[53],8.75
same,SPOT peptide array binding signal intensity,[54],18.3
same,SPOT peptide array binding signal intensity,[55],309
same,SPOT peptide array binding signal intensity,[56],32
same,SPOT peptide array binding signal intensity,[57],5
same,SPOT peptide array binding signal intensity,[58],45
same,SPOT peptide array binding signal intensity,[59],5
same,SPOT peptide array binding signal intensity,[60],171
same,SPOT peptide array binding signal intensity,[61],0.5
same,SPOT peptide array binding signal intensity,[62],3
same,SPOT peptide array binding signal intensity,[63],84
same,SPOT peptide array binding signal intensity,[64],24.5
same,SPOT peptide array binding signal intensity,[65],216
same,SPOT peptide array binding signal intensity,[66],157
same,SPOT peptide array binding signal intensity,[67],35.5
same,SPOT peptide array binding signal intensity,[68],38.5
same,SPOT peptide array binding signal intensity,[69],7.5
same,SPOT peptide array binding signal intensity,[70],30
same,SPOT peptide array binding signal intensity,[71],23
same,SPOT peptide array binding signal intensity,[72],7.33
same,SPOT peptide array binding signal intensity,[73],3
same,SPOT peptide array binding signal intensity,[74],15
